# Test results taken from PubChem BioAssay (NCI).
# “And” between values parts separate entries of the source, which are not always exact repeats. Equal values may be shown once. The panel holds about 83,000 compounds, 20% with a hit somewhere; the sample as a whole holds those more often.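 Cell lines were cultured in 96-well plates, exposed to a single compound concentration, and assessed for percent growth 48 hours later.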 The source made the active and inactive calls. The calls were made as follows: active = growth percent below 10; inactive = the rest.
# Key:
# Assay in all cases: NCI-60 one-dose screen, 48 h (100 = growth as untreated, 0 = no growth, -100 = all killed)
# EKVX NSCLC = settings: 10 µM
# SN12C renal = settings: 10 µM
# UO-31 renal = settings: 10 µM
# TK-10 renal = tested on: TK-10 renal
# ACHN renal = settings: 10 µM
# CAKI-1 renal = settings: 10 µM
# A498 renal = settings: 10 µM
# CCRF-CEM leukemia = settings: 10 µM
# MOLT-4 leukemia = settings: 10 µM unless noted
# SR leukemia = settings: 10 µM
SMILES,growth (EKVX NSCLC),growth (SN12C renal),growth (UO-31 renal),growth (TK-10 renal; 10 µM),growth (ACHN renal),growth (CAKI-1 renal),growth (A498 renal),growth (CCRF-CEM leukemia),growth (MOLT-4 leukemia),growth (SR leukemia),growth (TK-10 renal; 100 µM),growth (TK-10 renal; 25 µM)
COc1ccc2c(c1)[nH]c1c(/C=C/c3ccccc3)nccc12,62.2% (inactive),78.7% (inactive),25.7% (inactive),81.2% (inactive),61.1% (inactive),58.4% (inactive),71.2% (inactive),65% (inactive),48% (inactive),29.3% (inactive),,
COc1ccc(N)c2c1C(=O)c1ccccc1C2=O,106% (inactive),93.9% (inactive),68.5% (inactive),102% (inactive),96.9% (inactive),74% (inactive),93.4% (inactive),89.9% (inactive),67% (inactive),,,
CN(CC(=O)O)c1ccc(/C=C/c2ccnc3ccccc23)cc1,69.6% (inactive),85.2% (inactive),61.7% (inactive),98.7% (inactive),89.1% (inactive),92.9% (inactive),97.1% (inactive),66.8% (inactive),34.4% (inactive),,,
O=c1[nH]cc(/C=N\Nc2ccccc2)c(=O)[nH]1,56.4% (inactive),68.7% (inactive),26% (inactive),78% (inactive),40.3% (inactive),41.6% (inactive),87.5% (inactive),31.2% (inactive),49.6% (inactive),65.1% (inactive),,
O=C(CCc1ccccc1)ON1C(=S)C(c2ccccc2)(c2ccccc2)N=C1Sc1ccccc1,,,,,,,,,,,28.6% (inactive) and 7.58% (active),
CN(C)CCNc1cccc2sc3ccc(O)cc3c(=O)c12,,40.4% (inactive),20% (inactive),58% (inactive),14.9% (inactive),5.13% (active),92.5% (inactive),,14.3% (inactive),,,
CC[C@@]1(OC(=O)CN(C)C)C(=O)OCc2c1cc1n(c2=O)Cc2cc3c(N)cccc3nc2-1,18.2% (inactive),7.95% (active),-50.8% (active),20.1% (inactive),-49% (active),-20.1% (active),-56.6% (active),5.31% (active),-0.423% (active),-3.07% (active),,
CC1CCC2(C(=O)O)CCC3(C)C(=CCC4C5(C)CC(O)C(O)C(C)(CO)C5C(O)CC43C)C2C1C (stereo unspecified),113% (inactive),96.1% (inactive),92.8% (inactive),108% (inactive),116% (inactive),118% (inactive),,88.5% (inactive),113% (inactive),105% (inactive),,
ClCCn1c(CCl)nc2ccc(Cl)cc21,,-47% (active),-82.6% (active),-30.6% (active),-68.8% (active),-28.5% (active),1.48% (active),-46.8% (active),-52.7% (active),-32.4% (active),,
O=C(O)c1ccccc1.[Ag],103% (inactive),102% (inactive),103% (inactive),109% (inactive),111% (inactive),90.2% (inactive),,15.4% (inactive),102% (inactive),102% (inactive),,
COc1cc2c(cc1C[N+](C)(C)CSc1ccccc1)-c1ccccc1CC2,,,,,,,,,,,-93.9% (active) and -97.7% (active),
O=C1c2ccccc2CCC1(Br)Br,,28.3% (inactive),28% (inactive),-11% (active),-95.2% (active),18.7% (inactive),70.8% (inactive),-22.2% (active),-13.4% (active),0.0746% (active),,
N#CC(=S)Nc1cccc(Cl)c1,,,,,,,,,,,5.57% (active) and -9.55% (active),
C=C(C)[C@@H]1CCc2c(O)c(O)c(=O)cc(C)c2C1,,,,,,,,,,,-17% (active) and -96.5% (active),
O=C1c2cccc3cc([N+](=O)[O-])cc(c23)C(=O)N1CCN1CCCC1,10.9% (inactive),-18.2% (active),-42.8% (active),-11.3% (active),-57.9% (active),-14% (active),-64.4% (active),-5.62% (active),-17.9% (active),-34.6% (active),,
C=C1N(C)c2ccc(Cl)cc2C1(C)C,25.2% (inactive),54.8% (inactive),78.5% (inactive),83.8% (inactive),94.9% (inactive),,84.1% (inactive),42.2% (inactive),35.8% (inactive),,,
Cc1cc(O)c2c(c1O)C(=O)C13C(=C2O)C(=O)C2C(O)C1C1C(O)C3C(=O)C3=C(O)c4c(O)cc(C)c(O)c4C(=O)C321 (stereo unspecified),44.3% (inactive),12.7% (inactive),22.6% (inactive),22.3% (inactive),11.4% (inactive),-33.6% (active),,4.16% (active),8.98% (active),12.6% (inactive),,
O=C1C(Cl)=C(Cl)C(Cl)(Cl)C(Cl)C1(Cl)Cl (stereo unspecified),105% (inactive),88.5% (inactive),84.5% (inactive),98.9% (inactive),100% (inactive),99% (inactive),115% (inactive),94.9% (inactive),94.8% (inactive),90.2% (inactive),,
O=S(=O)(c1cc(Cl)ccc1O)c1cc(Cl)ccc1O,100% (inactive),80.4% (inactive),71.8% (inactive),87.5% (inactive),84.9% (inactive),92.1% (inactive),59.6% (inactive),76.2% (inactive),90.2% (inactive),84.6% (inactive),,
Cn1ncc2cc3c(Nc4ccc(Cl)cc4)cccc3nc21,76.7% (inactive),93.7% (inactive),62.5% (inactive),92.9% (inactive),90.5% (inactive),88.6% (inactive),75.4% (inactive),95.5% (inactive),89% (inactive),84.8% (inactive),,
Clc1c(Cl)c(Cl)c2c(nnn2C2CCCO2)c1Cl (stereo unspecified),,,,,,,,,,,-9.89% (active) and -74.8% (active),
COc1cc(N)ccc1Nc1c2ccccc2nc2ccccc12,,81% (inactive),50.6% (inactive),88.3% (inactive),88.6% (inactive),70.5% (inactive),87.3% (inactive),,2.72% (active),10.1% (inactive),,
Nc1nc(N)c2cc(Sc3ccc4ccccc4c3)ccc2n1,38.2% (inactive),27.9% (inactive),22% (inactive),49.5% (inactive),28.2% (inactive),17.3% (inactive),58.5% (inactive),38.2% (inactive),18.4% (inactive),-26.3% (active),,
O=C1C=CC(=O)N1c1ccc(N2C(=O)C=CC2=O)cc1,90.8% (inactive),102% (inactive),76.7% (inactive),92% (inactive),92.2% (inactive),69.9% (inactive),149% (inactive),15.9% (inactive),-9.11% (active),0.0539% (active),,
COc1cccc(C(c2cc3c(cc2O)OCO3)N2CCOCC2)c1OC (stereo unspecified),97.7% (inactive),97.8% (inactive),88.7% (inactive),101% (inactive),103% (inactive),94.7% (inactive),75.3% (inactive),97.1% (inactive),96% (inactive),89.5% (inactive),,
Cc1c(-c2ccccc2)[nH]c2ccccc12,104% (inactive),114% (inactive),90.4% (inactive),119% (inactive),100% (inactive),91.5% (inactive),91.3% (inactive),95.1% (inactive),99.6% (inactive),102% (inactive),,
CO[C@@]12[C@H](COC(N)=O)C3=C(C(=O)C(C)=C(N)C3=O)N1C[C@@H]1N[C@@H]12,,,,,,,,,,,,-32.7% (active) and -74.4% (active)
S=C1SCN(CCc2ccccc2)CN1CCc1ccccc1,109% (inactive),101% (inactive),70.6% (inactive),82.1% (inactive),110% (inactive),90.5% (inactive),,57.3% (inactive),76.8% (inactive),61.2% (inactive),,
